Source: the OligoGym collection

target: SNX29; assay: pooled miR-30 sensor sort-seq; sequence = guide strand; conditions: shRNA
Further: reference of the scale not given here.

Sequence | sensor-assay potency score (higher = more potent)
TTGACCTTCTCTTTTCAGCATC | -0.863
TTTTATCCGGATGTAGACCTGA | 0.194
TTTCTTTCGTAGGAGCTTGCGA | -0.585
TTCTTTCGTAGGAGCTTGCGAG | -0.569
TTGAGCACCTCGTTCTCTCTGG | -0.561
TACTTGTTTTGTAACTTGTGGT | 0.289
TAACTTGTGGTGCAAACTCCTG | -1.57
TTGGACTTTGAGCACCTCGTTC | -0.779
TTCTGGAGCTGCTTTCTCCGTT | -0.513
AACTTCTCCATCAACACTCCAA | 0.0779
TTCTTCAGCAATTTCTCCCGGC | 0.0945

target: SNX32; assay: as above; conditions: shRNA

Sequence | sensor-assay potency score (higher = more potent)
TTCTGTAGCTTTTCCCTCGAAG | -0.129
TTAGCTGGTTGACTTCCTGTGT | 0.0166
TTTCGAAAAGAGGAGACCCGGC | -0.633
TAAGGAGCTGTCTCCCTGCAGA | -1.06
TGCGTCAGAAATCTCCACCTGT | 0.185
TGAACAGTGAATTTCACCTTGT | 0.317
AATTTGAGGAAGCTCGTCCTTA | -0.0375
TTCGTGCATCGCAACTGTCTTC | -0.785
TACTCCAACAGGAAGGTCCTCT | 0.509
TTGAACAGTGAATTTCACCTTG | 0.337
TTTGAGCTCCAGCTCTGCCAGC | -1.19

target: SOCS2; assay: as above; conditions: shRNA

Sequence | sensor-assay potency score (higher = more potent)
TTCGAAGATTAGTTGGTCCAGC | 0.103
TAGTAGGTAGTCTGAATGCGAG | -0.794
TTTTCCGTCTTGGTATTCGATT | -1.45
TATTGTTAGTAGGTAGTCTGAA | 0.147
TTCTCTTTTACATAGCTGCATT | -0.899
TATCCTTGCACATCTGAACATA | -1.25
TTGCACATCTGAACATAGTAGT | 0.207
TAATCTTTTAGTCTTGTTGGTA | -0.175
TTAAGCTTGGATTTGACACATA | -1
TTAACAGTCATACTTCCCCAGT | -1.23
TTAGTAGGTAGTCTGAATGCGA | -0.295
TTTGGCTTCATTAACAGTCATA | -0.491

target: SOHLH2; assay: as above; conditions: shRNA

Sequence | sensor-assay potency score (higher = more potent)
TATGTTTGCAAATAGTTTCTGT | 0.299
TTTCTGTACAGTATCAGCCAGG | -0.773
TTCGCTGTAGGACCTCTGCAGG | -0.848
TTTGATATTAGGTCTTTGGGTG | -0.0455
TAAGATGTCTATTTTTGCCTGG | 0.389
TTTGAGGGACATGTTGTCCAGT | -0.779
